104 compounds from ChEMBL document CHEMBL3988442, “University of Dundee, Small-Polar-MMV Screening Library” (2021) can be followed below.

Out of some 48,000 compounds screened, about 13,000 (27%) showed an effect of 50% or more. This is one part of the list.

In this test the test system is Wolbachia pipientis. The experiment in a line: Anti-Wolbachia Cell-Based Screen. The following applies: 5 µM. The test is classed as functional. Details: scale not given: in the data most compounds retested in dose-response had high values.
On to `CNc1cc(C(=O)N2CCC3(CC2)Nc2ccccc2NC3=O)ccn1`, for which the “Percent Effect” value was determined as 27.99%.
In the case of `Cc1ccccc1CN1CCCN(S(=O)(=O)N(C)C2CCCCC2)CC1`, the “Percent Effect” value is -4.096%.
In the case of `CCCC(=O)N1CCN(Cc2cc(-c3ccncc3)nn2C)CC1`, the “Percent Effect” value was 103.8%.
The result for `CC(C)(C)c1nc(CNC2CCCN(c3cccnn3)C2)no1` (centres undefined) reads -17.48%.
The result for `CC(=O)N1CCN(C(=O)C[C@@H]2C[C@@H](C(C)C)[C@H](CC#N)C=C2C)CC1` reads 4.574%; that for `CC(C)c1ncc(C(=O)N(C)c2ccc(Br)cn2)s1`, 0.7212%; that for `O=C1CC(c2ccncc2)C2(CCN(C(=O)c3ccnnc3)CC2)N1` (centres undefined), 8.485%.
Under `COCCN1CCCC(c2nccnc2Nc2nc(C)cs2)C1` (centres undefined) stands 86.28%; under `CC1=NOC(C(=O)N2CCC(O)(c3ccc4nc(C)ccc4c3)CC2)C1` (centres undefined), -15.54%; under `CC(=O)N(Cc1noc(C)n1)C1CCN(Cc2ccncc2Cl)C1` (centres undefined), 6.525%.
In the case of `Cc1ccnn1CC(=O)N1CCCN(C2Cc3ccccc3C2)CC1`, the “Percent Effect” value is reported as -5.068%.
Under `Cc1cc(CN(Cc2ccccc2)C(C)CN2CCOCC2)no1` (centres undefined) stands -1.705%; under `CNS(=O)(=O)c1ccc(CNC(=O)NCC2CCC2)cc1`, -8.591%.
As to `O=C(Cc1ccc2c(c1)OCO2)N1CCN(c2ccccc2Cl)C(=O)C1`, the “Percent Effect” value is recorded as 2.346%.
As to `Cc1cc(C(F)(F)F)nc(CNC(=O)CCn2cccn2)n1`, the “Percent Effect” value was 103.4%.
Under `COc1ncccc1NC(=O)N(CC(C)C)C1CC1` stands 114.6%.
The result for `Cc1cccc(C2(C(=O)NCCCn3cccn3)CC2)c1` reads -18.04%; that for `CN1CCCN(c2cnn(Cc3ccc(C(C)(C)C)cc3)c(=O)c2)CC1`, 10.83%; that for `CNC(=O)[C@H]1C[C@@H]2CN(S(=O)(=O)Cc3ccccc3)C[C@@H]2N1C.O=C(O)C(F)(F)F`, -3.951%.
Under `COc1cccc(OCC2CCCN(C(=O)CCCn3cccn3)C2)c1` (centres undefined) stands -37.97%; under `Cc1nn(Cc2ccccc2)c(C)c1CNC1CCc2ncnn2C1` (centres undefined), 117.1%; under `Cc1ccc(N2CCCC(NC(=O)CCc3ccccn3)C2=O)cc1` (centres undefined), -0.6334%.
Regarding `Cc1ccccc1CN1CCCC1c1cncc(Nc2nncs2)n1` (centres undefined), the “Percent Effect” value is 132.3%.
As to `CCN1C[C@H]2C3(CCN(C(=O)NC(C)C)CC3)CC[C@@]2(C(=O)N(C)C)C1.O=C(O)C(F)(F)F`, the “Percent Effect” value is reported as -2.762%.
Under `CN(Cc1ccc(F)cc1)C(=O)CN1CCOC(Cn2cccn2)C1` (centres undefined) stands 121.8%; under `CS(=O)(=O)N1CCCC1c1ccnc2nccn12` (centres undefined), 122.4%.
Consider `Cc1nc(C2CCN(C(=O)c3cccnc3)CC2)c2sccn12`, for which the “Percent Effect” value is -3.155%.
The result for `CC(C)NC(=O)N1CCc2onc(C(=O)Nc3cccnc3)c2C1.O=C(O)C(F)(F)F` reads -28.12%; that for `CCNC(=O)[C@@H]1C[C@H](NC(=O)c2cc(=O)[nH]c3ccc(C)cc23)CN1C`, 116.2%.
For `Cc1cc(C)nc(C2CCN(c3ccncn3)C2)n1` (centres undefined), the “Percent Effect” value was found to be 136%.
The result for `COC1(CNS(=O)(=O)c2ccccc2Cl)CCSC1` (centres undefined) reads -2.993%.
The result for `C=C(C)COc1cccc(C(=O)N(CC)Cc2nc(COC)no2)c1` reads -39.48%; that for `CC(CCNC(=O)NCCc1ccc(S(N)(=O)=O)cc1)c1ccccc1` (centres undefined), 2.961%; that for `Cc1[nH]c2c(F)cccc2c1CC(=O)N1CCCC(N)CC1` (centres undefined), -2.417%.
The result for `O=C(NCc1nnc2n1CCC2)N1CCc2sccc2C1` reads 90.24%.
Take `Cn1cc(C2(C)CN(c3ncccc3C#N)CCO2)cn1` (centres undefined): the “Percent Effect” value is -13.05%.
Consider `Cc1cccc(N2N=C(C(=O)NC(C)Cn3cccn3)CCC2=O)c1` (centres undefined), for which the “Percent Effect” value worked out at -20.26%.
Turning to `O=C1C(NS(=O)(=O)c2cc(F)cc(F)c2)CCN1Cc1ccccc1` (centres undefined), the “Percent Effect” value is on record as -1.299%.
Under `CS(=O)(=O)N1CCOC(CNC(=O)c2cccc(C#N)c2)C1` (centres undefined) stands -22.73%; under `COc1cccc(OCC2CCCN(C(=O)c3ncoc3C3CC3)C2)c1` (centres undefined), -37.79%; under `CN(Cc1cccnc1)Cc1cncc2c1CCN(c1ccccn1)C2.Cl.Cl.Cl`, 98.43%.
Under `CN(C(=O)CNc1ccc(C#N)cc1)C1CCN(c2ccccn2)CC1` stands 6.622%; under `CCC(=O)Nc1cccc(OCC(=O)N2CC=CC2C(C)C)c1` (centres undefined), 89.02%; under `CCc1cc(N2CCS(=O)(=O)CC2)n2nc(C)c(C)c2n1`, 1.934%.
The result for `Cc1oc(C(C)C)cc1C(=O)N1C[C@H]2CC[C@@H]1CN(c1ncccn1)C2` reads 6.387%; that for `COC(=O)c1cccc(OCCn2nc(-c3cccs3)oc2=O)c1`, 2.853%.
In the case of `N#Cc1cccc(CN2C[C@@H](NC(=O)C3CC3)[C@H]3OCCC[C@H]32)c1`, the “Percent Effect” value was determined as 101.9%.
With `COc1ccc(C2CC(=O)Nc3c2nc2n3CCCC2)cc1O` (centres undefined), the “Percent Effect” value is on record as 0.05289%.
For the compound `COc1ccccc1OCCNS(=O)(=O)N1CCOCC1`, the “Percent Effect” value is recorded as 86%.
The result for `O=C(C1CCC1)N1CCCC1c1nnc2n1CCCCC2` (centres undefined) reads -4.579%; that for `CN(C)C(=O)CCC[S+]([O-])Cc1cc(Cl)ccc1Cl` (centres undefined), 0.1259%.
As to `N#Cc1cccc(CNC(=O)C2=NN(c3ccccc3)C(=O)CN2)c1`, the “Percent Effect” value worked out at -6.333%.
As for `O=C1CCC(=O)N1c1nn(Cc2ccc(F)cc2)cc1Cl`, the “Percent Effect” value worked out at 96.9%.
The result for `Cc1cccc(C2CCCN2S(=O)(=O)N(C)C)n1` (centres undefined) reads 98.12%.
The result for `FC(F)(F)c1cc(NCCCn2cccn2)nc(-c2cccnc2)n1` reads 19.81%; that for `COc1cc(N2CC3(CCN(S(C)(=O)=O)C3)C2)ncn1.O=C(O)C(F)(F)F`, -16.93%; that for `O=C(c1ccoc1)N1CCCN(CC2CCOc3ccccc3C2)CC1` (centres undefined), -7.228%.
Regarding `Cn1ccnc1CN1CCc2ncnc(N3CCCC(C#N)C3)c2CC1` (centres undefined), the “Percent Effect” value is 91.92%.
Under `O=C1C(N2CCOCC2)CCCN1Cc1cccc(C(F)(F)F)c1` (centres undefined) stands 85.07%; under `Cc1ccn(CC(=O)Nc2cc(-c3ccncc3)[nH]n2)n1`, -0.1185%.
The result for `COCc1nc2ncc3c(=O)n(-c4ccccc4OC)ccc3n2n1` reads 126.9%.
The result for `Cc1ccc(C(C(=O)N(C)CCc2cn[nH]c2)N(C)C)cc1` (centres undefined) reads 3.285%; that for `CCc1ccc(C(=O)O)cc1S(=O)(=O)Nc1ccc(F)c(C#N)c1`, 3.443%.
On to `Cc1ccc(C(=O)N2CCn3cc(CN(C)Cc4ccco4)nc3C2)o1.O=C(O)C(F)(F)F`, for which the “Percent Effect” value is -7.52%.
In the case of `Cc1ccc(N2CCCC(NC(=O)Nc3cnn(C)c3)C2=O)cc1` (centres undefined), the “Percent Effect” value is given as 10.21%.
Regarding `Cc1cc(C)c2c(N(C)CC3COCCO3)ncnc2n1` (centres undefined), the “Percent Effect” value is given as -3.038%.
The result for `CN(Cc1ccccn1)C(=O)[C@H]1CO[C@H]2CCN(CC3CC3)C[C@H]2C1.O=C(O)C(F)(F)F.O=C(O)C(F)(F)F` reads 99.36%; that for `O=C(CSCC1CC1)N1CCCN(c2ccc(F)cc2)CC1`, 101.8%.
The result for `Cc1nnc2ccc(N3CCC4(CCOC4)C3)nn12` (centres undefined) reads -16.97%; that for `CC(C)Cc1cc(C(=O)NCC(O)c2ccc(F)cc2)n(C)n1` (centres undefined), 0.3453%; that for `Cc1cc(C)c2cc(CNCc3cccnc3)c3nn(C)c(=O)n3c2c1`, 113.3%.
For `CSCC(C)NCc1ccc2[nH]c(C)c(C)c2c1` (centres undefined), the “Percent Effect” value is 7.257%.
The result for `CN1CCN([C@@H]2CCN(CC3=Cc4cc(Cl)ccc4OC3)C[C@H]2O)CC1` reads -16.81%; that for `CCNC(=O)[C@@H]1C[C@H](N)CN1Cc1ccc(-c2ccccc2C#N)o1`, 18.83%.
Under `Cc1nnc(SCCNC(=O)c2cc(S(N)(=O)=O)ccc2F)s1` stands 5.633%; under `Cc1nn(C)c(C)c1CN(C)c1nc(C2CC2)nc2c(C)nn(C)c12`, 9.92%.
Under `O=C(CSc1ccccc1)N1C[C@H]2CC[C@@H]1CN(Cc1ccncc1)C2` stands -7.761%; under `Cc1nc2c(c(=O)n1C)CCN(Cc1cc3ccccc3[nH]1)CC2`, -25.51%; under `O=C(O)C(F)(F)F.OCCOCc1nnn2c1CN(c1ncccn1)CCC2`, 8.15%.
Turning to `Cc1nc(COCC2CN(C(=O)N(C)C)Cc3nccn3C2)cs1.O=C(O)C(F)(F)F` (centres undefined), the “Percent Effect” value was 91.86%.
Under `CC(C)(C)c1noc(CN2CCCN(Cc3cccs3)CC2)n1` stands 1.032%; under `CCc1cccc(OCC(=O)N2CCCC(n3cncn3)C2)c1` (centres undefined), 9.617%; under `Cc1c(C(=O)N2CC(=O)N(C)C2)nnn1-c1cccc2cccnc12`, -0.5272%.
Under `Cn1nc2c(cc1=O)CN(Cc1nnc(-c3ccc(F)cc3)o1)CC2` stands -3.918%; under `CCCOCCN1CCC2(CC1)CC(c1ccccc1)C(=O)N2C` (centres undefined), 4.457%; under `CCCN1CCCC2(CCN(Cc3noc(C4CCCC4)n3)C2)C1=O` (centres undefined), -0.09411%.
On to `Cc1ccc2c(n1)N(CC1CC1)CCN(Cc1cnn(C)c1)C2`, for which the “Percent Effect” value worked out at 122.1%.
Under `N#CC1CCCN(c2nc(-c3ccccc3)nc3c2CCNCC3)C1` (centres undefined) stands 6.584%; under `CN(Cc1nc(N)c2ccccc2n1)C1CCCN(c2cccnn2)C1` (centres undefined), 10.49%; under `COCC(=O)N1CC[C@H]2OCC[C@@]2(c2nc(C)no2)C1`, 6.759%.
With `O=C(O)CC[C@@H]1CN(c2ncccc2F)CC[C@@H]1N1CCOCC1`, the “Percent Effect” value is recorded as 1.489%.
The result for `CC(C)c1noc(Cn2ncn3cccc3c2=O)n1` reads -11.32%; that for `COc1cccc(CNC[C@H]2COCc3nc4cccnc4n32)n1`, -3.627%; that for `O=C(O)CN1CCC2(CCc3ccccc32)CC1`, -5.092%.
Under `Cc1cccc(CNc2nnc(C(C)C)o2)c1` stands -24.34%; under `COc1cccc(CN2CCC3(CC2)CCN(c2ncc(C)cn2)C3)c1.O=C(O)C(F)(F)F`, -9.924%; under `CCO[C@H]1CC[C@H]2[C@H]1OCCN2C(=O)COc1ccccc1`, 74.73%.
As for `O=C(O)C(F)(F)F.O=C1COC2(CCN(Cc3ccco3)CC2)CN1CCn1cccn1`, the “Percent Effect” value is 4.018%.
Turning to `COc1ccccc1CC(=O)N1CCC(NCc2c[nH]nc2C)CC1`, the “Percent Effect” value is listed as 3.473%.
On to `CCOc1cc(CNC(=O)NCc2nc(C)c(C)s2)ccn1`, for which the “Percent Effect” value is -14.7%.
Under `CC(C)=CCN1CC2(CCN(Cc3c(F)cccc3F)CC2)CC1=O` stands -3.567%; under `CC(C)NC(=O)N1CCCn2cnc(CN3CCCC3=O)c2C1`, 81.15%; under `NCCc1nc(N[C@@H](CO)c2ccccc2)c2ccccc2n1`, 20.3%.
As for `NC(=O)N1CCCC(C(=O)NCCOc2ccc3c(c2)OCO3)C1` (centres undefined), the “Percent Effect” value is 6.711%.
